Data from the supplement of paper PMC11732987, “Enantioselective OTUD7B fragment discovery through chemoproteomics screening and high-throughput optimisation” (Communications Chemistry, 2025).

Legend:
Assay in all cases: log2 ratio of Biotin-Ahx-Ub-VS probe labelling (fragment/DMSO); higher = less target engagement (more negative = stronger competition), active = hit call of the paper (q ≤ 0.05, log2 ratio ≤ -1)
Conditions in all cases: compound concentration: 200 uM; treatment time: 3 h
USP42 = molecular target: T1, USP42 (UniProt Q9H9J4)
T1 sequence (whole entry): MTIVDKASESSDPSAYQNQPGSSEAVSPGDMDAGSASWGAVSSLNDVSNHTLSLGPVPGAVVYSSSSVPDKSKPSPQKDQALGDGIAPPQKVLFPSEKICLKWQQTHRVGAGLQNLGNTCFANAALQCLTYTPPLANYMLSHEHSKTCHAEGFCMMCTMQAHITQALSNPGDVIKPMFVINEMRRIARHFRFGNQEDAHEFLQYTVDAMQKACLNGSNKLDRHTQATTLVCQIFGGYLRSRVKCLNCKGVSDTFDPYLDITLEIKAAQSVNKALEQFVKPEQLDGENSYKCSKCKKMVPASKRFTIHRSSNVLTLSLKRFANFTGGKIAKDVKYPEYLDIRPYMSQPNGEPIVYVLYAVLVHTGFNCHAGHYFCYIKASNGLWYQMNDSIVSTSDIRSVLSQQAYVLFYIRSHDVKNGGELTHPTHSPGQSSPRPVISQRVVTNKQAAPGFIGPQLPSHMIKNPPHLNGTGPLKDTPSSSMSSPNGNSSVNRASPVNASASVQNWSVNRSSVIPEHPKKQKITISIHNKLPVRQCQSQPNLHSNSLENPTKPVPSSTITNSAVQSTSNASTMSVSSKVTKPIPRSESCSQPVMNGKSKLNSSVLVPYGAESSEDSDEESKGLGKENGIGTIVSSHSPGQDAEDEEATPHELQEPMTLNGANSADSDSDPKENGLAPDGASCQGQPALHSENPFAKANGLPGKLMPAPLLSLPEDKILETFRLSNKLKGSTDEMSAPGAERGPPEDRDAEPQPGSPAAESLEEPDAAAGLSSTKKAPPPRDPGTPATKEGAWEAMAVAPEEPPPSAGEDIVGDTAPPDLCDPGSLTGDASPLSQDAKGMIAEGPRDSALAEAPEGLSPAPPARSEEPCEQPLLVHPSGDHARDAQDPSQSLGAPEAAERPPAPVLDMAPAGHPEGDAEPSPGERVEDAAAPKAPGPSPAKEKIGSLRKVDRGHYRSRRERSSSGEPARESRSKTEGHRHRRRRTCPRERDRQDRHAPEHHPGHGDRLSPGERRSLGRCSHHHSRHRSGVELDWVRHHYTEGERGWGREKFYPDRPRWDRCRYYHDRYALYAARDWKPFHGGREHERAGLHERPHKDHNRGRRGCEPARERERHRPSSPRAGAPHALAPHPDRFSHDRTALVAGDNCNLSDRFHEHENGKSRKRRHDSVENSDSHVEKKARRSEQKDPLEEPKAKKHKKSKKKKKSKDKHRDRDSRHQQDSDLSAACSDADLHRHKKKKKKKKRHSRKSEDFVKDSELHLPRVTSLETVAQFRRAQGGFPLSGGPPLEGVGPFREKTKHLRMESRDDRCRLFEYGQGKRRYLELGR
Procedure, shortened: (§1)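 Labelled DUBs from HEK293T lysate were NeutrAvidin-enriched, digested with LysC and trypsin, and run by diaPASEF LC-MS/MS. Before that, each 495 µg sample in Tris/CHAPS/IGEPAL buffer with protease inhibitors was treated in triplicate with fragment at 200 µM or vehicle for 3 h, then with Biotin-Ahx-Ub-VS at 0.5 µM final for 1 h. Values are average log2 ratios of fragment over vehicle by unpaired t-test, based on global-median-normalised Spectronaut label-free quantities from proteins with ≥2 unique peptides.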

USP46 = USP46 (UniProt P62068)
Procedure, shortened: as §1

USP47 = molecular target: T2, USP47 (UniProt Q96K76)
T2 sequence (whole entry): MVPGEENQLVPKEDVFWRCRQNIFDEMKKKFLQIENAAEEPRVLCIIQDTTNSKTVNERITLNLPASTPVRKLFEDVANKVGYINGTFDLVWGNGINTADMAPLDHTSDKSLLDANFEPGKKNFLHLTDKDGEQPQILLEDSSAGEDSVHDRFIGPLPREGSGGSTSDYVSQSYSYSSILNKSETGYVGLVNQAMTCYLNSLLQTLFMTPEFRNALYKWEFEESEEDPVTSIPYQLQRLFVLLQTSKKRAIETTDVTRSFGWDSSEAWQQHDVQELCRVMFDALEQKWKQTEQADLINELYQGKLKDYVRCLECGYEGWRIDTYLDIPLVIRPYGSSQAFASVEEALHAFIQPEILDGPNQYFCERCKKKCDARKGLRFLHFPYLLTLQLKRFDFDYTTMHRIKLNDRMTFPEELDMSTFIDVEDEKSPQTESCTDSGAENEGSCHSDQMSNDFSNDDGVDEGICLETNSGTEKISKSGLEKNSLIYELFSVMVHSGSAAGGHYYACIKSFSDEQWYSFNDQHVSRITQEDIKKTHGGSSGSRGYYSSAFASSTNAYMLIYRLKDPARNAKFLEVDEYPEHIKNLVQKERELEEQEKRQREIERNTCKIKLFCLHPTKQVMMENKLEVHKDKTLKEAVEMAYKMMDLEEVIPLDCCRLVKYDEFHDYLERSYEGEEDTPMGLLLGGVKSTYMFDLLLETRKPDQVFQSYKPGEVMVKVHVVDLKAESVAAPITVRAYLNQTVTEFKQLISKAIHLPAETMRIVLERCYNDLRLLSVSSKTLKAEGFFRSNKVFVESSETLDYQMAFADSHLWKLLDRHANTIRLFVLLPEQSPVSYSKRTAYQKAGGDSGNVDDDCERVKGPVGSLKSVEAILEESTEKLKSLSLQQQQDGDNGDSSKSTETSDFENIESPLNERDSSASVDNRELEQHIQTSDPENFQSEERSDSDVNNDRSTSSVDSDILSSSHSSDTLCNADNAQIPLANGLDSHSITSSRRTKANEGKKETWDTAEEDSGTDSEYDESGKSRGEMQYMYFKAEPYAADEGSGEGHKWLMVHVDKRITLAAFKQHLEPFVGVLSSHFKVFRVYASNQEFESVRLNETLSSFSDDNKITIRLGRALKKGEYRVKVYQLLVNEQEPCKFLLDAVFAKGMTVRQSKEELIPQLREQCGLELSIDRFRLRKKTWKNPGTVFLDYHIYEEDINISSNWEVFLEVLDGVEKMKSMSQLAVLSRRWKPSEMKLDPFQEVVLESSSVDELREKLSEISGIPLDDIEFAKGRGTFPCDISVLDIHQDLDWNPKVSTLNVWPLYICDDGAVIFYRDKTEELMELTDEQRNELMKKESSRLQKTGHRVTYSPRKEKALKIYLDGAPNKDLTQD
Procedure, shortened: as §1

USP48 = molecular target: T3, USP48 (UniProt Q86UV5)
T3 sequence (whole entry): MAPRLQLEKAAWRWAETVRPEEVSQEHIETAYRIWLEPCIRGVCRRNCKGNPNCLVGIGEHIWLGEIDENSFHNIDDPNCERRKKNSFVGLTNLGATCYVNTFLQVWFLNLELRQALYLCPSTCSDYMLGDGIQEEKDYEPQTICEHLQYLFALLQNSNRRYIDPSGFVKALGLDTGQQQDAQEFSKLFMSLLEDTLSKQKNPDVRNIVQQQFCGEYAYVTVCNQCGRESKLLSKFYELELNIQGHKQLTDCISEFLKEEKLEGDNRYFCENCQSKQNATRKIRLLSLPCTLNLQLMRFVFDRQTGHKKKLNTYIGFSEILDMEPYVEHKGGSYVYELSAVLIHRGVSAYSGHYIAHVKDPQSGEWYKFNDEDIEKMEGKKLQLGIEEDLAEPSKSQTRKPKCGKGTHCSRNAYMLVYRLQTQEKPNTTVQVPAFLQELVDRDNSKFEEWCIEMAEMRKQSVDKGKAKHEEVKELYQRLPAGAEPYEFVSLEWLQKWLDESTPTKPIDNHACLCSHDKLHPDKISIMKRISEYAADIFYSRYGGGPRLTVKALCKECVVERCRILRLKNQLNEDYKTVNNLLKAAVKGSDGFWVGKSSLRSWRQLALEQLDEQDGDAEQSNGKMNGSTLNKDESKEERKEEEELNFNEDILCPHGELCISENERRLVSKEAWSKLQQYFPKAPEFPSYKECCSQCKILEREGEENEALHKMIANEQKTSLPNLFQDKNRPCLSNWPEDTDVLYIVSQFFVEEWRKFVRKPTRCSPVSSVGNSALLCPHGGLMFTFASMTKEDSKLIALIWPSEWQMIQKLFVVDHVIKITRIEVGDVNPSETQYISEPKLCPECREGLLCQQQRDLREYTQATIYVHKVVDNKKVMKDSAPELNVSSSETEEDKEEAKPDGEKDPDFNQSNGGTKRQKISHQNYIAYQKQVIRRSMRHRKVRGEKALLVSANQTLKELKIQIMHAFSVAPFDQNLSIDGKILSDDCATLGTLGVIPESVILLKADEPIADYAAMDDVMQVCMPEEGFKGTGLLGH
Procedure, shortened: as §1

USP5 = molecular target: T4, USP5 (UniProt P45974)
T4 sequence (whole entry): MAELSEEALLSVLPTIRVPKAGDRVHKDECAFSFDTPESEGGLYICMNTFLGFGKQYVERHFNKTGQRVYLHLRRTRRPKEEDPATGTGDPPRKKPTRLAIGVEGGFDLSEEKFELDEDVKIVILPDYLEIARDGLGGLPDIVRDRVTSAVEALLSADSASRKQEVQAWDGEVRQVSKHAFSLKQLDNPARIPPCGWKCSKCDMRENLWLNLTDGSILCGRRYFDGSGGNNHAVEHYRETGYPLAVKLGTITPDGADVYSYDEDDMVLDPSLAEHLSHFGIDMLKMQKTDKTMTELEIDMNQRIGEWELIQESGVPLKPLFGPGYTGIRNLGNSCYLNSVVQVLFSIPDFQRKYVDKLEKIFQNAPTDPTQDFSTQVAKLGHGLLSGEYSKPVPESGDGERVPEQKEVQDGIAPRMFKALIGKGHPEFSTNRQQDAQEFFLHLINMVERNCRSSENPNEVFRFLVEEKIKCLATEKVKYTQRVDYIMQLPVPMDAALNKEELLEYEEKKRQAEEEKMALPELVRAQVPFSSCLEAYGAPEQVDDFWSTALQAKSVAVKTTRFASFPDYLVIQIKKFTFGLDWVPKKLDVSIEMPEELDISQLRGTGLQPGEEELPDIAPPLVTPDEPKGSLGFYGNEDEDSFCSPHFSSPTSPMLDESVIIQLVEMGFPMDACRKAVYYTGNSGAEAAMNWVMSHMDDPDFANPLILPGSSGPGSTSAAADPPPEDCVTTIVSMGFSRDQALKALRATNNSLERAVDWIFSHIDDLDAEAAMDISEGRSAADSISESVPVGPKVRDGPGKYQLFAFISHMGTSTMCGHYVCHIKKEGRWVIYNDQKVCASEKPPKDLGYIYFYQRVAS
Procedure, shortened: as §1

USP54 = USP54 (UniProt Q70EL1)
Procedure, shortened: as §1

USP7 = USP7 (UniProt Q93009)
Procedure, shortened: as §1

USP8 = molecular target: T5, USP8 (UniProt P40818)
T5 sequence (whole entry): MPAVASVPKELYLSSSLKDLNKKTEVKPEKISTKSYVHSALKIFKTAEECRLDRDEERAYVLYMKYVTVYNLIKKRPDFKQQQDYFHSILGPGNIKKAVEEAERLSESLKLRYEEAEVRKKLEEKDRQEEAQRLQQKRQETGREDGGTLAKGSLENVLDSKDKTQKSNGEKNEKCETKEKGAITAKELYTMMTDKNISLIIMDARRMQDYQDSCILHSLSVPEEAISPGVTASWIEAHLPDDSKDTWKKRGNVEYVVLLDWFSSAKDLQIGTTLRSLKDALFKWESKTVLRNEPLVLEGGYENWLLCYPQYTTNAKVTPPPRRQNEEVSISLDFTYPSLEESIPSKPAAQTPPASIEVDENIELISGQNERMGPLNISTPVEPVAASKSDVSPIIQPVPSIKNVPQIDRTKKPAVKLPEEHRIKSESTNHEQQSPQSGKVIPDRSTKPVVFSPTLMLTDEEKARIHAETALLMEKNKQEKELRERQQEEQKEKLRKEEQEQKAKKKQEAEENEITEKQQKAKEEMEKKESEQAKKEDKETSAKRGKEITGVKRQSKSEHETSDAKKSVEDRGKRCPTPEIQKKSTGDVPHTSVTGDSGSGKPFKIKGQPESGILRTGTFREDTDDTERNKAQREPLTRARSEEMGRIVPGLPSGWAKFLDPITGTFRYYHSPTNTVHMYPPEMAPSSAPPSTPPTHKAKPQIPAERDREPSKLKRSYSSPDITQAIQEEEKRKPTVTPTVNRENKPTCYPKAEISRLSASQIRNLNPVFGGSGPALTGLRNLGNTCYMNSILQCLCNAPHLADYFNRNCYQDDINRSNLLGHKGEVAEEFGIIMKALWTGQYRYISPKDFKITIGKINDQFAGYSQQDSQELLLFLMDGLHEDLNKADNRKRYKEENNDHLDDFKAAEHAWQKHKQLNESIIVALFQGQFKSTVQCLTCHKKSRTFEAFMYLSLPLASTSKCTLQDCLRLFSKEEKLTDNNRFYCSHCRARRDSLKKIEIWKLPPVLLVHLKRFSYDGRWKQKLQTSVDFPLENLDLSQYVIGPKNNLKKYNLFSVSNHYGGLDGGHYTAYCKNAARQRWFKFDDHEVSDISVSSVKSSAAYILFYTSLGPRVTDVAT
Procedure, shortened: as §1

Measured: log2 ratio of Biotin-Ahx-Ub-VS probe labelling

Chain of USP7 (Q93009 whole entry, looked up): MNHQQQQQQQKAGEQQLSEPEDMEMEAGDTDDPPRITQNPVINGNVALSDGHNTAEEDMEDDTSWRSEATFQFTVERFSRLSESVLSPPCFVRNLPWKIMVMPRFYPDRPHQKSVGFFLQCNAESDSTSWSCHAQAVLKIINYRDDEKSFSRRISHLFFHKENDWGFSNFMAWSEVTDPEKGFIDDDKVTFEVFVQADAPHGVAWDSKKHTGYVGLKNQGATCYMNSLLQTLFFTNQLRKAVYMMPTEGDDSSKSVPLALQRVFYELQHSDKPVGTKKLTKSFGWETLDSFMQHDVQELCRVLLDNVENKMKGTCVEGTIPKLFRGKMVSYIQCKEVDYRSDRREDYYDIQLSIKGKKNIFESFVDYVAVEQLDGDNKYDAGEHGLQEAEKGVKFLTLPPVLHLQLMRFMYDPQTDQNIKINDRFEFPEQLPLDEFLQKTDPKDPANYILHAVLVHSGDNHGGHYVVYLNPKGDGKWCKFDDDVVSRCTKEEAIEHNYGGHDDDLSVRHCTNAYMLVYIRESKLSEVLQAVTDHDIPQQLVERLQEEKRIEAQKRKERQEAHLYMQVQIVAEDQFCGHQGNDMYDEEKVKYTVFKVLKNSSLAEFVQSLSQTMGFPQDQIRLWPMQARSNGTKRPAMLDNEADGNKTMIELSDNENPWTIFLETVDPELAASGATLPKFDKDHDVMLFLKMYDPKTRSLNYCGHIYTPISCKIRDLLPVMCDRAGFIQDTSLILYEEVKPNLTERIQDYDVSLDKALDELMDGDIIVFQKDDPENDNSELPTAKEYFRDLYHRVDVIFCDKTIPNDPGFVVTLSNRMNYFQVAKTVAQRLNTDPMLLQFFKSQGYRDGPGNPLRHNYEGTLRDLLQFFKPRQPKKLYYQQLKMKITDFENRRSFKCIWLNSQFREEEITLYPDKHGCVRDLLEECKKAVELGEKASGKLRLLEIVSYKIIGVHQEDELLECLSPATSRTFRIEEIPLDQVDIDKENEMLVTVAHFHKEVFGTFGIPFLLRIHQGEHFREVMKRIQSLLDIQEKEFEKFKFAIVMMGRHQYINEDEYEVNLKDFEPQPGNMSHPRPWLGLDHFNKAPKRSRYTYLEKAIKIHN
Chain of USP46 (P62068 whole entry): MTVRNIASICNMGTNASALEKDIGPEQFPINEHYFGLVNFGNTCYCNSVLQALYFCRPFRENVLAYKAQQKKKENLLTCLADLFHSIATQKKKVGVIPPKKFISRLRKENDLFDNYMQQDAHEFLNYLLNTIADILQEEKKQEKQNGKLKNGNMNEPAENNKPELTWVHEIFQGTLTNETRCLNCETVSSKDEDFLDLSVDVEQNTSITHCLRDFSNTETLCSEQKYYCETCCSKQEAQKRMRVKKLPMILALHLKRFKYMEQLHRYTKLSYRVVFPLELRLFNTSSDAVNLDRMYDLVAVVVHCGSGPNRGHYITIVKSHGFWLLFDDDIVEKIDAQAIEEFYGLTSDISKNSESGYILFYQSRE
Chain of USP54 (Q70EL1 whole entry): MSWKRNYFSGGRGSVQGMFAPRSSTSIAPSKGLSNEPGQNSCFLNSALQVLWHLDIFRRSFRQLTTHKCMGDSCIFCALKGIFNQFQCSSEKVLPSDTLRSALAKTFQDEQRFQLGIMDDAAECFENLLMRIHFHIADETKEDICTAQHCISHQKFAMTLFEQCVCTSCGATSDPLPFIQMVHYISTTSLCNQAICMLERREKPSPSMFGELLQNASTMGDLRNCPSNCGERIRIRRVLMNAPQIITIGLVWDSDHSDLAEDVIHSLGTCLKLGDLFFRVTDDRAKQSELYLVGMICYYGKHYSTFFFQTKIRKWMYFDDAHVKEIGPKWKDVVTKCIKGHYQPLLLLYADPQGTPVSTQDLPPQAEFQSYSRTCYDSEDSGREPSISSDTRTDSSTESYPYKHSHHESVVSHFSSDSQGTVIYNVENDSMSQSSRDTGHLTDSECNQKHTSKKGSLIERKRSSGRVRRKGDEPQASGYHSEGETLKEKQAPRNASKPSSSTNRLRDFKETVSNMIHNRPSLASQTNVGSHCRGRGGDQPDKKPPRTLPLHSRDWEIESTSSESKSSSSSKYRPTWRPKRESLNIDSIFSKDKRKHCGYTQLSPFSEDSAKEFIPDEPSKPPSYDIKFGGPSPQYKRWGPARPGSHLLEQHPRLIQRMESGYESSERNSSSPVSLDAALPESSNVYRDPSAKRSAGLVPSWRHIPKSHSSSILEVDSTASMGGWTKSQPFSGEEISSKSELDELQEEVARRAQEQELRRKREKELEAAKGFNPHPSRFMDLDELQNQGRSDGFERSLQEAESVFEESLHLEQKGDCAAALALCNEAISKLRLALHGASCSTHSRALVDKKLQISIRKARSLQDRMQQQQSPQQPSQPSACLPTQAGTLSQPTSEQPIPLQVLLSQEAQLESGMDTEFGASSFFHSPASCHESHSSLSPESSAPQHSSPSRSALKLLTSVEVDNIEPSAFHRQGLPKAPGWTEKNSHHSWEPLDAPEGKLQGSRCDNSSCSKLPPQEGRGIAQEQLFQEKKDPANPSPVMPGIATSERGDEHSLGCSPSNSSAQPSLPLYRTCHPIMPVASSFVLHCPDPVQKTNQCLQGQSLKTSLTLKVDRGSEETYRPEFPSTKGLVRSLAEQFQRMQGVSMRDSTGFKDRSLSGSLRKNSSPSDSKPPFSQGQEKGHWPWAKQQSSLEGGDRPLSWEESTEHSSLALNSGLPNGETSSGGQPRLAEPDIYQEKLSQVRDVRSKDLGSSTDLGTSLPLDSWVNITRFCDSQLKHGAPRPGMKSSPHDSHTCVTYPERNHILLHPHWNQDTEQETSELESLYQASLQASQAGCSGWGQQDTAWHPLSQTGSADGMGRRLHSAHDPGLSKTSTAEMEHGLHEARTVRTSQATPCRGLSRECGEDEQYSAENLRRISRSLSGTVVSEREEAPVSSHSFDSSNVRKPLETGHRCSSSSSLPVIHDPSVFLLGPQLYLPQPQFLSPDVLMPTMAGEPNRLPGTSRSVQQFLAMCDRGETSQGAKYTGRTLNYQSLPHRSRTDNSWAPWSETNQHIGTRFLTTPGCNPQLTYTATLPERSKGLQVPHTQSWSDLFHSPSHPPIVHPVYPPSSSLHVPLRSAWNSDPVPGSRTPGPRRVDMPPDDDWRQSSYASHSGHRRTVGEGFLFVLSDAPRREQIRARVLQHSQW

Cc1noc(N2CCN(C(=O)CCl)CC2)n1.Cl
inactive: USP42 0.0551 | USP46 -0.0466 | USP47 -0.329 | USP48 0.0849 | USP5 0.492 | USP54 0.167 | USP7 -0.27 | USP8 -0.307
